Shown are actives, neighbours in structure and some others; about 9.4% of the full set was active somewhere.
SMN2 splice up – enhancers of SMN2 splice variant expression | hit rate 2.8% among 210,000 | HEK293 SMN2-luciferase splicing reporter, luminescence, 30-36 h | AID 1458 | Potency, µM (doses to about 46.1 µM), most hits filed as activators; also: nearly all actives have a fitted effect of over 55% in size
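qHTS luciferase splicing reporter: luminescence rises when SMN2 exon 7 is included in transfected HEK293 cells. Compound exposure lasted 30-36 h at 37C, with 4.5 mM final sodium butyrate as control, followed by a ONE-Glo read.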
NPC1 promoter act – NPC1 promoter activation; Huh7 NPC1 promoter luciferase reporter, 24 h; Potency, µM (doses to about 9.22 µM), hits mostly activators; hit rate 2.4% among 320,000; AID 485313; also: nearly all actives have a fitted effect of over 60% in size
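Compounds in DMSO were transferred onto Huh7 NPC1-luciferase reporter cells pre-incubated 2 h; after 24 h at 37 °C, Amplite reagent was dispensed and luminescence recorded 10 min later.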
FLuc counter – inhibits or activates purified firefly luciferase, miR-21 counter-screen | purified FLuc, Km substrates, luminescence inhibition | hit rate 6.9% among 360,000 | P08659 | Potency, µM (highest dose often 57.5 µM), usual class: inhibitors | AID 588342; also: nearly all actives have a fitted effect of over 55% in size
Target sequence (P08659 whole entry, looked up): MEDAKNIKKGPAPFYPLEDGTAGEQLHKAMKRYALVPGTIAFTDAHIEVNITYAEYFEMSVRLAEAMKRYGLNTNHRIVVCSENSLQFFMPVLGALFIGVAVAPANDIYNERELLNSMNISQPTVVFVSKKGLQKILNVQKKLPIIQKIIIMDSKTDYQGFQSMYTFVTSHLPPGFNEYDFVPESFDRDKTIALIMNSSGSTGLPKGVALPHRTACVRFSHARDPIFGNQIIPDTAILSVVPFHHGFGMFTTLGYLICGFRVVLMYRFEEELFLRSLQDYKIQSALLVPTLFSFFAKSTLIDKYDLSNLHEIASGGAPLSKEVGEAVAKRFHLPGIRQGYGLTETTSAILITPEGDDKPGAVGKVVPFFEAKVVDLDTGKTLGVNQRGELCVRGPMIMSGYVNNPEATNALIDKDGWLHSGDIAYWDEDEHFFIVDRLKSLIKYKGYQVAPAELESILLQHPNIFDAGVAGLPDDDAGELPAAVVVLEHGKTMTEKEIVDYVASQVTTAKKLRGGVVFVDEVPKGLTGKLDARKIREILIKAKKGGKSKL
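Purified P. pyralis luciferase (10nM final) with 10uM D-luciferin and 10uM ATP (Km levels) in 50mM Tris acetate pH 7.5, 10mM Mg acetate, 0.01% Tween-20, 0.05% BSA; qHTS 6-point titration, ~60 µM downward; luminescence read.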
ELG1 repair inh – inhibitors of ELG1-dependent DNA repair in HEK293T cells. Potency, µM (top dose mostly 46.1 µM), usual class: inhibitors. HEK293T ELG1-luciferase reporter, luminescence, 16 h; DNA damage induced by 5-fluorouridine. AID 504467. hit rate 2.3% among 330,000; also: nearly all actives have a fitted effect of over 55% in size
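Overnight (16 hr) co-exposure of 2,000 cells/well to 5-fluorouridine and compound at 37 °C preceded detection. Luciferase was quantified via ONE-Glo luminescence; loss of signal denotes inhibition.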
ELG1 genotoxic – inducers of genotoxicity in HEK293T ELG1-luciferase cells; hit rate 1.3% among 330,000; HEK293T ELG1-luciferase reporter, luminescence, 16 h; Potency, µM (titrated, usually from 46 µM), hits mostly activators; also: nearly all actives have a fitted effect of over 60% in size
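HEK293T cells expressing luciferase-tagged ELG1 were exposed to compound or DMSO vehicle for 16 hr at 37 °C and 5% CO2. Luciferase activity was then measured with ONE-Glo after 30 min at room temperature.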
Rab9 prom act – activates the Rab9 promoter; Huh7 Rab9 promoter-luciferase reporter, luminescence, 24 h; Potency, µM (titrated, usually from 9.22 µM), hits mostly activators; hit rate 2.8% among 320,000; also: nearly all actives have a fitted effect of over 60% in size
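Quantitative HTS format; Huh7 Rab9-luciferase reporter cells (1500/well) receive compound 2 h post-plating, incubate 24 h at 37 °C, then get luciferase reagent for 10 min before luminescence reading.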
Hits are given with their value; . = inactive; ? = inconclusive; / = not tested or not shown; [ ] = dose if it differs, or a comment. Calls follow the shape of the dose curve; as a rule, active = well fitted curve in the direction sought with a large enough effect; inconclusive = small, poorly fitted or top-dose-only effect, or another doubt; inactive = no such curve, though single readings can be large; an effect the other way counts as inactive or inconclusive.

SMILES | SMN2 splice up | NPC1 promoter act | FLuc counter | ELG1 repair inh | ELG1 genotoxic | Rab9 prom act
Cc1ccc(C)c(OCC(O)CN2CCN(CCN3C(=O)c4cccc5cccc(c45)C3=O)CC2)c1 (centres undefined) | . | . | . | 18.4µM | . | .
CC(C)c1c(O)ccc2c1CCC1[C@@](C)(C=O)CCC[C@@]21C (some centres undefined) | . | / | / | / | / | /
O=c1[nH]c(C2CCN(S(=O)(=O)c3ccc(S(=O)(=O)NC4CC4)cc3)CC2)nc2c1nnn2Cc1ccc(F)cc1 | / | . | . | ? | . | .
COc1cc(CN(C)C(C)C(=O)Nc2ccc([N+](=O)[O-])cc2Cl)ccc1OC(F)F (centres undefined) | / | . | . | 16µM | . | .
CCOc1ccc(C(=O)N/N=C/c2cccc3cccnc23)cc1 | . | . | 6.7µM | ? | . | .
CCc1ccc(CNC(=O)CN2C(=O)CCn3nc(-c4cn(C)c5ccccc45)cc32)cc1 | / | / | . | / | / | /
CCCn1nnc(NC(=O)c2ccc3c(c2)OCO3)n1 | / | 2.8µM | 19µM | ? | ? | 1.6µM
COc1c(C(=O)NNC(=O)c2ccccc2Cl)csc1Br | / | 3.5µM | 21µM | ? | ? | ?
COc1ccc(C(=O)/C=C/Nc2ccc(NC(C)=O)cc2)cc1OC | . | . | ? | . | . | .
CC(C)N(C(C)C)S(=O)(=O)c1ccc(N2CCc3ccccc3C2)nc1 | / | ? | 13µM | ? | ? | 4µM
CCOC(=O)c1c(NC(=O)COc2cccc(C)c2C)sc2c1CCC(CC)C2 (centres undefined) | . | / | . | / | / | /
Cc1ccccc1-c1nnc(-c2ccccc2C)o1 | 22µM | ? | 6.7µM | ? | ? | ?
COc1cc(OC)cc(C(=O)Nc2cccc(-c3cn4cccnc4n3)c2)c1 | / | / | . | / | / | /
O=C(Nc1cccc(C(F)(F)F)c1)c1cc(S(=O)(=O)N2CCCC2)c[nH]1 | / | / | 16.9µM | / | / | /
COC(=O)c1cc(Cl)c(NC(=O)/C=C/c2ccc(OC)cc2)cc1OC | . | . | . | . | . | .
C=C1CC[C@H](O)C/C1=C/C=C1\CCC[C@]2(C)[C@H]1CC[C@H]2[C@@H](C)/C=C\[C@@H](C)C(C)C | . | / | / | / | / | /
C/C(=N\NC(=O)c1ccco1)c1cc(Cl)sc1Cl | / | . | ? | ? | ? | ?
COCCNC(=O)CCCn1c(SCC(=O)Nc2ccc(F)cc2)nc2c(sc3ccccc32)c1=O | . | / | . | / | / | /
CN(C)/C=N/C(=S)Nc1ccc(Cl)c(Cl)c1 | . | . | 16.9µM | ? | ? | .
COC(=O)c1ccc(N2NC(=O)/C(=C/c3ccc(-c4ccc(Cl)c(C(=O)O)c4)o3)C2=O)cc1 | . | . | 10.7µM | . | . | .
O=C(Nc1nnc(S(=O)(=O)N2CCCc3ccccc32)s1)c1cccc(Cl)c1 | / | / | . | / | / | /
COc1ccccc1C(=O)NCCC(=O)NC1CCCCC1C (centres undefined) | / | . | . | . | . | .
COc1ccc(Nc2nnc(SCC(=O)NC3CCS(=O)(=O)C3)s2)cc1 (centres undefined) | / | . | 5.4µM | ? | . | .
O=C(C1=C(Nc2ccccc2)c2ccccc2S(=O)(=O)N1)c1ccccc1 | . | . | . | 16µM | . | .
CCOC(=O)CCn1c(=O)c2cccn2c2cccnc21 | . | / | . | / | / | /
SMILES | SMN2 splice up | NPC1 promoter act | FLuc counter | ELG1 repair inh | ELG1 genotoxic | Rab9 prom act
CC(=O)n1cc(/C=N/NC(=O)c2ccccc2Cl)c2ccccc21 | / | . | 19µM | ? | . | .
Cc1cccc(OCC(=O)Nc2nccs2)c1C | / | 0.35µM | 1.5µM | ? | 2.1µM | 0.35µM
CC(C)c1nc(SCC(=O)N2CC(=O)Nc3ccccc32)c2ccccc2n1 | . | . | . | . | . | .
O=C(NC1CCCCCC1)C(=S)NCc1ccccc1 | . | . | 21.3µM | ? | . | ?
COc1ccc(C(=O)Oc2ccc(/C=N/O)cc2)cc1 | . | . | 6.01µM | ? | . | .
COc1ccc2c(CC(=O)N3CCc4ccccc43)coc2c1 | 15.8µM | 2µM | 3.38µM | ? | ? | 3.16µM
Clc1c(-c2nnc3n2CCC3)sc2ccccc12 | . | . | 21µM | ? | . | .
O=C(Nc1nc2ccccc2s1)Nc1ccc(F)cc1F | / | 1µM | 0.85µM | ? | 4.1µM | 1.3µM
O=C(Nc1cccnc1)c1ccc(Oc2ccccc2)cc1 | . | ? | 3.4µM | ? | 4.1µM | ?
O=C(N/N=C/c1ccccc1)c1n[nH]c2c1CCCC2 | 5µM | 0.56µM | 3µM | ? | ? | 0.35µM
CCCCOc1ccc(C(=O)Nc2cccc(-c3nc4cccnc4s3)c2)cc1 | / | / | . | / | / | /
CCN1CCOC(=O)C1CC(=O)Nc1cc(C)cc(C)c1 (centres undefined) | . | / | . | / | / | /
Cn1c(NCc2ccccc2)nc2c1c(=O)n(Cc1ccc(Br)cc1)c(=O)n2C | . | . | . | 21µM | . | .
O=C(NCc1ccc(F)cc1)C1CCN(S(=O)(=O)c2ccc3c(c2)CCCN3C(=O)C2CCC2)CC1 | / | / | . | / | / | /
CCn1cc(C(=O)NCc2ccc3c(c2)OCO3)c(=O)c2cc(S(=O)(=O)N3CCOCC3)ccc21 | ? | . | . | ? | . | .
Cc1ccc(C(=O)NCCc2ccc(Cl)cc2)cc1-n1c(C)nc2cccnc21 | / | / | . | / | / | /
COc1cccc(CNC(=O)CCc2c(C)nc3c(c2C)c(=O)n(C)c(=O)n3C)c1 | . | / | . | / | / | /
Cc1cccc(-c2nc3c4ccccc4n(CC(=O)Nc4cccc(F)c4)c(=O)n3n2)c1 | / | / | 23.9µM | / | / | /
CCCCc1cc(=O)oc2cc(OCC(=O)Nc3ccccn3)ccc12 | / | ? | 21µM | ? | 13µM | 4.5µM
Cc1cc(C)c(-c2csc(NC(=O)C3=COCCO3)n2)cc1C | / | . | 19µM | ? | . | .
O=C(NCc1ccccc1Cl)C1CCCN(c2nc3ccsc3c(=O)s2)C1 (centres undefined) | . | . | . | . | . | .
COc1ccccc1-c1cc(C(=O)N/N=C/c2sccc2C)c2ccccc2n1 | . | . | . | 12µM | . | .
COc1ccc(-n2nc(C(=O)NCC(=O)NCc3ccccc3OC)c3ccccc3c2=O)c(OC)c1 | . | . | . | . | . | .
CC(=O)NCCNC(=O)CCCn1c(=O)[nH]c2ccsc2c1=O | . | / | . | / | / | /
CC#CC(=O)N1CCCC(Cc2cccc(OC)c2)(C(=O)OCC)C1 (centres undefined) | / | ? | 23.9µM | ? | . | ?
O=C(N/N=C/c1ccc(F)cc1)c1cc(-c2ccco2)nc2ccccc12 | . | . | 3µM | . | . | .

Compound activity deposited in PubChem BioAssay by National Center for Advancing Translational Sciences (NCATS).
